Assay results from PMC7862700, “An all-to-all approach to the identification of sequence-specific readers for epigenetic DNA modifications on cytosine”.

How the values were obtained:
Experiment in all cases: DAPPL (digital affinity profiling via proximity ligation, sequencing); 10 mM Tris-HCl pH 7.5, 50 mM NaCl, 1 mM DTT, 4% glycerol, room temperature, 30 min; GST-TFs on glutathione beads, 16-mer random dsDNA library, 0.1% formaldehyde crosslink after washing; high values mean tight binding
[1] = target: T1, FLI1 (Homo sapiens, UniProt Q01543 1-452); conditions: protein: recombinant; tags: N-terminal GST; dsDNA, one strand shown
T1 sequence: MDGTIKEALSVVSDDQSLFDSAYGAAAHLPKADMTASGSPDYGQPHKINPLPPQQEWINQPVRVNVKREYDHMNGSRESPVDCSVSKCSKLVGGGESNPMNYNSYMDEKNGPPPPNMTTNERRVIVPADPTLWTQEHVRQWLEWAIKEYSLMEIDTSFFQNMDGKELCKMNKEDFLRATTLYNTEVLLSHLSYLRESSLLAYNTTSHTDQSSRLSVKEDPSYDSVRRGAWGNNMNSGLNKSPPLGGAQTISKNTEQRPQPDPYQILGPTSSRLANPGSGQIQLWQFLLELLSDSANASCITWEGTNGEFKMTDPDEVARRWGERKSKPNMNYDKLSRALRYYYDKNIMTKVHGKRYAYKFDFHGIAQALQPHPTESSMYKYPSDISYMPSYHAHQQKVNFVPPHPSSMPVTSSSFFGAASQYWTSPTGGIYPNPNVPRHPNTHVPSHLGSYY
Method in brief: (§1)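 Binding signal is given per hexamer as its read frequency for a factor divided by its frequency in the tag-only sample. GST-fused human transcription factors were expressed in yeast, captured on glutathione beads, barcoded with DNA and pooled with that sample, then incubated with 200 nmole of a 16-mer random double-stranded DNA library in Tris/NaCl/DTT/glycerol buffer for 30 min at room temperature. The pools were then washed, crosslinked, proximity-ligated, amplified by PCR and sequenced on an Illumina NextSeq500.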

[2] = target: T2, ELK1 (Homo sapiens, UniProt P19419 1-428); conditions: protein: recombinant; tags: N-terminal GST; dsDNA, one strand shown
T2 sequence: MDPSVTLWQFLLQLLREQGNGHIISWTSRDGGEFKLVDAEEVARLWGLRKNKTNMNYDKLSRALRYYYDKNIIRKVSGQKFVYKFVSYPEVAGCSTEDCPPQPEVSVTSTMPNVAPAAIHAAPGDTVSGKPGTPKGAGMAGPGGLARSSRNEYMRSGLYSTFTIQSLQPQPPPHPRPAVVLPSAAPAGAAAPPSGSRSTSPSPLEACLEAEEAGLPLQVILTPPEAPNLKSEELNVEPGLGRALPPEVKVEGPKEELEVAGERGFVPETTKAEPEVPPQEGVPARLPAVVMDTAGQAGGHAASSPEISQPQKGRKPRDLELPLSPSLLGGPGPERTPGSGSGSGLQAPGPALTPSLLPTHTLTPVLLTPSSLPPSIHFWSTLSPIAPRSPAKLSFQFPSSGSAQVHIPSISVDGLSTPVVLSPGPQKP
Method in brief: as §1

[3] = target: T3, GABPA (Homo sapiens, UniProt Q06546 1-454); conditions: protein: recombinant; tags: N-terminal GST; dsDNA, one strand shown
T3 sequence: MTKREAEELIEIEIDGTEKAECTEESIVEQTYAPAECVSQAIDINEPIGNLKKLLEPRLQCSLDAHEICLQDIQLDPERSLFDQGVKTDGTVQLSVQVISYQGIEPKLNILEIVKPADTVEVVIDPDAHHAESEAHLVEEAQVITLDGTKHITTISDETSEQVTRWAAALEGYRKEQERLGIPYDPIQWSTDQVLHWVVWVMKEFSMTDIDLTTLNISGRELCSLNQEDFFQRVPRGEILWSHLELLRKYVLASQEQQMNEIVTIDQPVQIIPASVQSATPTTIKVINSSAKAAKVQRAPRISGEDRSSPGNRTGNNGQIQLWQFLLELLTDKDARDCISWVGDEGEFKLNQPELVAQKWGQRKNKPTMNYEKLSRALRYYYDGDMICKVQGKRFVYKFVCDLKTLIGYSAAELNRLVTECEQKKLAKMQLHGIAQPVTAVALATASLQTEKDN
Method in brief: as §1

[4] = target: T4, ERG (Homo sapiens, UniProt P11308 1-479); conditions: protein: recombinant; tags: N-terminal GST; dsDNA, one strand shown
T4 sequence: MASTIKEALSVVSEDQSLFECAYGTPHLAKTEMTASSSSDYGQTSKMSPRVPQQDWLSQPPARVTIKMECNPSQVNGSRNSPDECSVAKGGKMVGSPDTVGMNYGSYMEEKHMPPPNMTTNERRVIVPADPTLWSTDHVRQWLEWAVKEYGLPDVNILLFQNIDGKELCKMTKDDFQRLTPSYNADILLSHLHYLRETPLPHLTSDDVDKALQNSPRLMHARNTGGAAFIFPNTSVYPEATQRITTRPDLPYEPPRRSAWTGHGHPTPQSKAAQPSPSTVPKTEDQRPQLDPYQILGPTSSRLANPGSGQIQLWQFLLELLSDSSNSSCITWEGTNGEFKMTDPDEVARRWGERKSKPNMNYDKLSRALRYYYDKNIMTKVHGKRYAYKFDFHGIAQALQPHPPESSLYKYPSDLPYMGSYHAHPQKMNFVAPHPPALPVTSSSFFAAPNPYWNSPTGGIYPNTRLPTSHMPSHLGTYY
Method in brief: as §1

[5] = target: ELF1 (Homo sapiens, UniProt P32519 1-619); conditions: protein: recombinant; tags: N-terminal GST; dsDNA, one strand shown
Sequence of ELF1 (P32519 whole entry): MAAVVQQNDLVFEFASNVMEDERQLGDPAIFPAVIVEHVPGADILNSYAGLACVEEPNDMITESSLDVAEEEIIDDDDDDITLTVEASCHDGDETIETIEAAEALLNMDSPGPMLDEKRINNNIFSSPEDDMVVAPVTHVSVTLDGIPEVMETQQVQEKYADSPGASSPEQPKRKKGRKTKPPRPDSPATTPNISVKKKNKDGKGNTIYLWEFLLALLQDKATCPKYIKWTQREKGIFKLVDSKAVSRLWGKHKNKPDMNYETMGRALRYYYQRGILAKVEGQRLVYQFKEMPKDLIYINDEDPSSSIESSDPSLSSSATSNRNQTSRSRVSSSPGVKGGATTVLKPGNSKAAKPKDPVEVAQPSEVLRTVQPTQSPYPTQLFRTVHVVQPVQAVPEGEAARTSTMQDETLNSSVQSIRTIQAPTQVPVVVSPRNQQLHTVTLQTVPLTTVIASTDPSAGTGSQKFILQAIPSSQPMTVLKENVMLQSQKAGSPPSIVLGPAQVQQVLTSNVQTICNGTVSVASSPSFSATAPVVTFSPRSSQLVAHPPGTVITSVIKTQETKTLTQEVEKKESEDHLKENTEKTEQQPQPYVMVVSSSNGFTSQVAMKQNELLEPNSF
Method in brief: as §1

[6] = target: T5, EHF (Homo sapiens, UniProt Q9NZC4 1-300); conditions: protein: recombinant; tags: N-terminal GST; dsDNA, one strand shown
T5 sequence: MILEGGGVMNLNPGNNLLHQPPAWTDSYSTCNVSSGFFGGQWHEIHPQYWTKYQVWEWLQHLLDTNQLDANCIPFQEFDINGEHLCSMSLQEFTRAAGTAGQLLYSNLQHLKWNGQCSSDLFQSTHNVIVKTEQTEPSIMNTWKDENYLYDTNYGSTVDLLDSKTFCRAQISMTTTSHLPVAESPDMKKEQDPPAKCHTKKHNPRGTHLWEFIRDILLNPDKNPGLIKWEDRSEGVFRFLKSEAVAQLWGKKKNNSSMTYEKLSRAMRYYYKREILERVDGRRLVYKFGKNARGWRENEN
Method in brief: as §1

[7] = target: SPI1 (Homo sapiens, UniProt P17947 1-270); conditions: protein: recombinant; tags: N-terminal GST; dsDNA, one strand shown
Method in brief: as §1

[8] = target: SPIB (Homo sapiens, UniProt Q01892 1-262); conditions: protein: recombinant; tags: N-terminal GST; dsDNA, one strand shown
Sequence of SPIB (Q01892 whole entry): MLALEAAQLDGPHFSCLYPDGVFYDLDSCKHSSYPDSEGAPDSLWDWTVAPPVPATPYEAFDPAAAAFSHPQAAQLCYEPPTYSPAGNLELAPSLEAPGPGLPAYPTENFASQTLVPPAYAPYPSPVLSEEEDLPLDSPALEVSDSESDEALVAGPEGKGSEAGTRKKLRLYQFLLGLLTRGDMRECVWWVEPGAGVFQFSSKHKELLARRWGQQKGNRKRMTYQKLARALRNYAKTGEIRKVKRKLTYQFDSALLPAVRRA
Method in brief: as §1

[9] = target: T6, ELK3 (Homo sapiens, UniProt P41970 1-407); conditions: protein: recombinant; tags: N-terminal GST; dsDNA, one strand shown
T6 sequence: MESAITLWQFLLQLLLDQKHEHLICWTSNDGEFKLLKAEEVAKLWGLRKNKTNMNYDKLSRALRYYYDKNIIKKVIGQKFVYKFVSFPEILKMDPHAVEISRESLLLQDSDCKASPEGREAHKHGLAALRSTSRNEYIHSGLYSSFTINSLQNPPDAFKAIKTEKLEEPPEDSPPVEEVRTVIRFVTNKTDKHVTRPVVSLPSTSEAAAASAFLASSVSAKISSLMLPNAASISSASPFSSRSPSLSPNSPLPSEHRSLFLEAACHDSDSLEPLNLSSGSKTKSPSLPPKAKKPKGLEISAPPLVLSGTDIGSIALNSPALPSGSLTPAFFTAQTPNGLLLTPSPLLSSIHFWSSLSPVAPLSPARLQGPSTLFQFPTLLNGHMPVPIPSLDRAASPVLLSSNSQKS
Method in brief: as §1

[10] = target: T7, FEV (Homo sapiens, UniProt Q99581 1-238); conditions: protein: recombinant; tags: N-terminal GST; dsDNA, one strand shown
T7 sequence: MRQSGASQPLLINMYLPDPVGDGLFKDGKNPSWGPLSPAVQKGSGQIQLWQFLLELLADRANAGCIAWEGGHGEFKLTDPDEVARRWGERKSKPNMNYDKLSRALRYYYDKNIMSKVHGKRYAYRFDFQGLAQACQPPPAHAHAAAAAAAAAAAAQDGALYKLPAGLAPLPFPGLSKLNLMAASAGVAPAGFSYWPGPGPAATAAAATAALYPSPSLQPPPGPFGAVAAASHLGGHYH
Method in brief: as §1

[11] = target: ETV5 (Homo sapiens, UniProt P41161 1-510); conditions: protein: recombinant; tags: N-terminal GST; dsDNA, one strand shown
Sequence of ETV5 (P41161 whole entry): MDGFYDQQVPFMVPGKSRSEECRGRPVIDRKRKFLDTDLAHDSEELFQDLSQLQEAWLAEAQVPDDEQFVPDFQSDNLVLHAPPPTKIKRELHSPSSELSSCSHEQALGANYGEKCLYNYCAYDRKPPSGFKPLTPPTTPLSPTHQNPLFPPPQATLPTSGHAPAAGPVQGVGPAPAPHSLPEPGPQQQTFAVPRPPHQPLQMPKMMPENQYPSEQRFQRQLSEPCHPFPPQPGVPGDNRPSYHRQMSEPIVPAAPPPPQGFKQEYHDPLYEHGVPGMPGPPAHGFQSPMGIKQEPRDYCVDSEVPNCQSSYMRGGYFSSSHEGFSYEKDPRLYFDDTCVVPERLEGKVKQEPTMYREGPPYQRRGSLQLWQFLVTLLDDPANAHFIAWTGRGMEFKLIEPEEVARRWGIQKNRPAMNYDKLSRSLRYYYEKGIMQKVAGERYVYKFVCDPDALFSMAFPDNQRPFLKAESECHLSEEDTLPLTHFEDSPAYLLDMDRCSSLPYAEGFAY
Method in brief: as §1

[12] = target: HSF1 (Homo sapiens, UniProt Q00613 1-529); conditions: protein: recombinant; tags: N-terminal GST; chain copies: 3; dsDNA, one strand shown
Sequence of HSF1 (Q00613 whole entry): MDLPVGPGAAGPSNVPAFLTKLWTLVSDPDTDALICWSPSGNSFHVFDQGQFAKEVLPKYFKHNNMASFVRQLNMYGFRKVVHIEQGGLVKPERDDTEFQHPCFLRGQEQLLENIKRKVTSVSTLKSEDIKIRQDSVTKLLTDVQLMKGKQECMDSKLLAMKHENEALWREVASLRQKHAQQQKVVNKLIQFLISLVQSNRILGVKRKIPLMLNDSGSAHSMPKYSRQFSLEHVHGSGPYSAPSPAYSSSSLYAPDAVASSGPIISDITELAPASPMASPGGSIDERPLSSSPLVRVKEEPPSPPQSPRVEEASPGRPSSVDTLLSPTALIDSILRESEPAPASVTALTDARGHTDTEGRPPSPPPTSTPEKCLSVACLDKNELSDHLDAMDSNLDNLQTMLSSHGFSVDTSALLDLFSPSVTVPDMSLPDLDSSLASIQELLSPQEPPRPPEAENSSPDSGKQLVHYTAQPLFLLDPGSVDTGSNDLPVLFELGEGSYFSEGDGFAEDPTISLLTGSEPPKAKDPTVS
Method in brief: as §1

[13] = target: T8, SPIC (Homo sapiens, UniProt Q8N5J4 1-248); conditions: protein: recombinant; tags: N-terminal GST; dsDNA, one strand shown
T8 sequence: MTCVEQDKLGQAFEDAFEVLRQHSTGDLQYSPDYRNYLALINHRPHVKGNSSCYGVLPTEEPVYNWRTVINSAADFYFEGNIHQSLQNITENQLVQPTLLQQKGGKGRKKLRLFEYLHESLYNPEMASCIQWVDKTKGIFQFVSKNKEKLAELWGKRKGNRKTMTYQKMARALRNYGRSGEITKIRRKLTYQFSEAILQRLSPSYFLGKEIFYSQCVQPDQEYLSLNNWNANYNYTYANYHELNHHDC
Method in brief: as §1

[14] = target: ELF4 (Homo sapiens, UniProt Q99607 1-663); conditions: protein: recombinant; tags: N-terminal GST; dsDNA, one strand shown
Sequence of ELF4 (Q99607 whole entry): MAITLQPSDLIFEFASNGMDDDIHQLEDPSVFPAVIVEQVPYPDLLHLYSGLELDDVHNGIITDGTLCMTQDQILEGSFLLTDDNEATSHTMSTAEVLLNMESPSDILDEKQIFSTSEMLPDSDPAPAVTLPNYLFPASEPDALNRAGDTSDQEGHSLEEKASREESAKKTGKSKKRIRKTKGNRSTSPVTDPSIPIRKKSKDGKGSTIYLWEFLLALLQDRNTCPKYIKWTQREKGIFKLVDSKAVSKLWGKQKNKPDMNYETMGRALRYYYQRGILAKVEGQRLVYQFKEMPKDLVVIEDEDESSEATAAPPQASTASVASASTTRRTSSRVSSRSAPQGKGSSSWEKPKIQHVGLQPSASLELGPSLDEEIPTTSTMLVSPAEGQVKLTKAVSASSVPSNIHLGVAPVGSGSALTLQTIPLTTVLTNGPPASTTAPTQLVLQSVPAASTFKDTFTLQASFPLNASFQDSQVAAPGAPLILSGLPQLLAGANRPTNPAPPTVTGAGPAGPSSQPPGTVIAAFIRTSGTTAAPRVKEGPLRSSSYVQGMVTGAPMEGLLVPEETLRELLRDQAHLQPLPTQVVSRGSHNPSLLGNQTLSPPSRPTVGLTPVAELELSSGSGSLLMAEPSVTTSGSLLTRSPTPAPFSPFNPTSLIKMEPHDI
Method in brief: as §1

[15] = target: T9, ELK4 (Homo sapiens, UniProt P28324-2 1-405); conditions: protein: recombinant; tags: N-terminal GST; dsDNA, one strand shown
T9 sequence: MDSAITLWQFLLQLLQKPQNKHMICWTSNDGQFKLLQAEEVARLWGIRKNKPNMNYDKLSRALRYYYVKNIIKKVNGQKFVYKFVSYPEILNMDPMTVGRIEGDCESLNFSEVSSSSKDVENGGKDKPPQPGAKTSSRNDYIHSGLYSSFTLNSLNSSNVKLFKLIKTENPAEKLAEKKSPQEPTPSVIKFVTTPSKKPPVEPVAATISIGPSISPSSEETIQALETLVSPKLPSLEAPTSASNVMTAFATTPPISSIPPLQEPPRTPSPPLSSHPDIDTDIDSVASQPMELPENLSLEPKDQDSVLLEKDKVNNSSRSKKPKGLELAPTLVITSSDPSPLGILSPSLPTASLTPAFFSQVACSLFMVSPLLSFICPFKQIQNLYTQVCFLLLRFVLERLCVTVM
Method in brief: as §1

[16] = target: T10, ETV2 (Homo sapiens, UniProt O00321 1-342); conditions: protein: recombinant; tags: N-terminal GST; dsDNA, one strand shown
T10 sequence: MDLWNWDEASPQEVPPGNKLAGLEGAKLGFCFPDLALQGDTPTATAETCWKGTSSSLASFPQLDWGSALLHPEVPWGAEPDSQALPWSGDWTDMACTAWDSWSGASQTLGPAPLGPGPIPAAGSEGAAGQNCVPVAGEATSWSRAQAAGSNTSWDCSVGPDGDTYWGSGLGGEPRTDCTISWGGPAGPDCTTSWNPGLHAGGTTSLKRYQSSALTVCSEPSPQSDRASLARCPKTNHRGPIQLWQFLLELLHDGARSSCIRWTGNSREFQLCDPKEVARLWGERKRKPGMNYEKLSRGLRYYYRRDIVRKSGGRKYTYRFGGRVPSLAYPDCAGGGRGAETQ
Method in brief: as §1

[17] = target: T11, ELF3 (Homo sapiens, UniProt P78545 1-371); conditions: protein: recombinant; tags: N-terminal GST; dsDNA, one strand shown
T11 sequence: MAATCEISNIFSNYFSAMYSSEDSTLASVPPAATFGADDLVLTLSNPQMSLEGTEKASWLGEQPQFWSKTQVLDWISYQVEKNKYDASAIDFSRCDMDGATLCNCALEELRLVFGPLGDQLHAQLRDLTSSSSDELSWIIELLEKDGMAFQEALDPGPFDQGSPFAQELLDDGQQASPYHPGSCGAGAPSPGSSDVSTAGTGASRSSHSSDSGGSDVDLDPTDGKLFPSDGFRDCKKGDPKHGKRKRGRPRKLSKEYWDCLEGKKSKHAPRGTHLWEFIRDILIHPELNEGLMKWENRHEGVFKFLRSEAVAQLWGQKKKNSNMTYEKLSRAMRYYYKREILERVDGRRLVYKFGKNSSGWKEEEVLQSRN
Method in brief: as §1

[18] = target: CRX (Homo sapiens, UniProt O43186 1-299); conditions: protein: recombinant; tags: N-terminal GST; dsDNA, one strand shown
Sequence of CRX (O43186 whole entry): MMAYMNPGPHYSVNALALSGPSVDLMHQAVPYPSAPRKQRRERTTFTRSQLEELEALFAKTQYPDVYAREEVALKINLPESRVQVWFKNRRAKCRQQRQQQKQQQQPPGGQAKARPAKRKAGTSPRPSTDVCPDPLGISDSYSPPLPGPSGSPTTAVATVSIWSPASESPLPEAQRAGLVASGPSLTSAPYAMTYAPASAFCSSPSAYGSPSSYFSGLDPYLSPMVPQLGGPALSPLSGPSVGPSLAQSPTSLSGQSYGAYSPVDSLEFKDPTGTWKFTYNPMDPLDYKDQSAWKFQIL
Method in brief: as §1

[19] = target: ETV1 (Homo sapiens, UniProt P50549 1-477); conditions: protein: recombinant; tags: N-terminal GST; dsDNA, one strand shown
Sequence of ETV1 (P50549 whole entry): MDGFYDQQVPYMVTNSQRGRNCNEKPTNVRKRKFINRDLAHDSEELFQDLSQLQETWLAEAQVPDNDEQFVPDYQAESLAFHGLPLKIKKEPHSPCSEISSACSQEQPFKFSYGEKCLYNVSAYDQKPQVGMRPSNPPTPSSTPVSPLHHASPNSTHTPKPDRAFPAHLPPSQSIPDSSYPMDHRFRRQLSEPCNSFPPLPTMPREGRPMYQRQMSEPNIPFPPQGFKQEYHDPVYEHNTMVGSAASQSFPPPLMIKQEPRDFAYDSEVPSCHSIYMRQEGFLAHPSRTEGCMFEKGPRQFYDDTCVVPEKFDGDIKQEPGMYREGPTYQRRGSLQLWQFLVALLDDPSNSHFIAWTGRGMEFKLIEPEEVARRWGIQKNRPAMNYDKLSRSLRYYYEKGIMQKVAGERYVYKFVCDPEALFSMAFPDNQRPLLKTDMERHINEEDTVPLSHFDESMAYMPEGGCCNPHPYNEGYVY
Method in brief: as §1

AAATCT
binding signal [1]: 1.28 fold enrichment (6-mer frequency, TF over GST control)
binding signal [2]: 1.21 fold enrichment (6-mer frequency, TF over GST control)
binding signal [3]: 1.23 fold enrichment (6-mer frequency, TF over GST control)
binding signal [4]: 1.31 fold enrichment (6-mer frequency, TF over GST control)
binding signal [5]: 1.3 fold enrichment (6-mer frequency, TF over GST control)
binding signal [6]: 1.2 fold enrichment (6-mer frequency, TF over GST control)
binding signal [7]: 1.14 fold enrichment (6-mer frequency, TF over GST control)
binding signal [8]: 1.29 fold enrichment (6-mer frequency, TF over GST control)
binding signal [9]: 1.22 fold enrichment (6-mer frequency, TF over GST control)
binding signal [10]: 1.29 fold enrichment (6-mer frequency, TF over GST control)
binding signal [11]: 1.31 fold enrichment (6-mer frequency, TF over GST control)
binding signal [12]: 1.75 fold enrichment (6-mer frequency, TF over GST control)
binding signal [13]: 1.39 fold enrichment (6-mer frequency, TF over GST control)
binding signal [14]: 1.34 fold enrichment (6-mer frequency, TF over GST control)
binding signal [15]: 1.25 fold enrichment (6-mer frequency, TF over GST control)
binding signal [16]: 1.24 fold enrichment (6-mer frequency, TF over GST control)
binding signal [17]: 1.25 fold enrichment (6-mer frequency, TF over GST control)
binding signal [18]: 2.03 fold enrichment (6-mer frequency, TF over GST control)
binding signal [19]: 1.35 fold enrichment (6-mer frequency, TF over GST control)
